Fam108B counter – counter-screen for RBBP9 inhibitors: inhibitors of mouse Fam108B. recombinant Fam108B, FP-Rh probe fluorescence polarization. inhibition, % at 9.51 µM. hit rate 0.33% among 300,000. AID 1947;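 active means inhibition above the screen mean inhibition plus 3 SD, computed separately per campaign, cut at about 18% in these data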;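 further: inhibitors lower polarization as less probe binds the enzyme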
PME-1 primary – PME-1 (human) inhibition; Q9Y570; recombinant PME-1, FP-Rh probe fluorescence polarization; inhibition, % at 5.9 µM; hit rate 0.53% among 320,000; AID 2130;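 active means inhibition above the campaign mean of all compounds plus 3 SD, cut at about 26% in these data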;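 further: competitive labeling of PME-1 active site by serine hydrolase directed probe; 0% = PME-1 with DMSO and 100% = wells lacking PME-1 enzyme; inhibitors block probe labeling so polarization falls and inhibition rises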
PRMT1 inh – blocks human protein arginine methyltransferase 1; Q99873; recombinant PRMT1, activity-based probe fluorescence polarization; inhibition, % at 2.79 µM; hit rate 1.3% among 370,000; AID 652257;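 active means inhibition above about 21% made by adding two undisclosed values, limit read from the data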
TCR-CD3 inh – blocks the human TCR-CD3 interaction. TAMRA-labeled TCR probe fluorescence, biochemical. inhibition, % at 9.4 µM. hit rate 0.37% among 360,000. AID 651800; in the data active means inhibition above about 19%;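 further: recombinant mutant TCR 2C K166C tagged with TAMRA read by polarization; 0% = receptor in buffer alone and 100% = receptor with positive control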
PAD4 FP inh – inhibitors of human PAD4; Q9UM07; recombinant PAD4, RCA probe fluorescence polarization; inhibition, % at 6.36 µM; hit rate 0.41% among 330,000; AID 485272;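 active means percent inhibition above a cutoff equal to the mean of all tested compounds plus 3 SD, cut at about 15% in these data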;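 further: 0% = PAD4 with RCA probe and DMSO and 100% = probe without PAD4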
Target sequence (Q9UM07 whole entry, looked up): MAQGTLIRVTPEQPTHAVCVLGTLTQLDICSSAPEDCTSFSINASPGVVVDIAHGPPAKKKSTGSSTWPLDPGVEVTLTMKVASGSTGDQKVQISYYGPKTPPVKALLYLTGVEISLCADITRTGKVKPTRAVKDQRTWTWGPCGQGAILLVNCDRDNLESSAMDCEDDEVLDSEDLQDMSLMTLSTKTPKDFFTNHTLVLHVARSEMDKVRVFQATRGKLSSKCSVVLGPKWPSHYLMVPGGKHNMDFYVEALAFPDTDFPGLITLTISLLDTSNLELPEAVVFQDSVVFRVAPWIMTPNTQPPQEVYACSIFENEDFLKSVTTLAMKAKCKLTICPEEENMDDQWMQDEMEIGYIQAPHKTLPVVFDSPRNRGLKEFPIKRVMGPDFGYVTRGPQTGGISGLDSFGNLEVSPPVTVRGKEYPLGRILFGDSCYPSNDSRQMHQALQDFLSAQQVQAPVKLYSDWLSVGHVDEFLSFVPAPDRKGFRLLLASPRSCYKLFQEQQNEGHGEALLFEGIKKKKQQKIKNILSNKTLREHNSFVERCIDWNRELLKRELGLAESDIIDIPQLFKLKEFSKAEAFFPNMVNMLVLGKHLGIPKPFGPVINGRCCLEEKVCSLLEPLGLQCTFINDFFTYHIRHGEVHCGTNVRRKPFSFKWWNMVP
SIAE inh – inhibitors of human sialic acid acetylesterase SIAE; hit rate 0.69% among 370,000; inhibition, % at 9.66 µM; SIAE FP-Rh probe binding, fluorescence polarization;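 active means inhibition above a cutoff: mean of compounds within the control limits plus 3 SD of those, cut at about 17% in these data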;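 further: 0% = plate median of compound wells and 100% = probe without SIAE protein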
PRMT1 inh conf – PRMT1 (human) inhibition, FP confirmation. shares compounds with PRMT1 inh. recombinant His-PRMT1, activity-based probe fluorescence polarization. inhibition, % at 2.79 µM. hit rate 42% among 3,300;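 active means mean inhibition across replicates above the hit cutoff derived for the earlier primary screen, cut at about 22% in these data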
The depositor's hits bear a star; · = no result shown. Only some compounds are listed: those with a hit (about 2.6% of all), similar ones and a draw of the others.

SMILES	Fam108B counter	PME-1 primary	PRMT1 inh	TCR-CD3 inh	PAD4 FP inh	SIAE inh	PRMT1 inh conf
CC(=O)Nc1ccc(Sc2ncnc3scc(-c4ccccc4)c23)cc1	-3	16	35*	4	7	0	37*
CCOC(=O)[C@@]12CCCC=C1N(CCc1ccc(Cl)cc1)C(=O)[C@H]2CC(=O)N1CCC(c2ccccc2)CC1	·	·	-7	·	·	7	·
COC(=O)[C@]12C[C@H](CC(=O)NCc3cccc(C(F)(F)F)c3)C(=O)N(Cc3cccc4ccccc34)C1=C[C@H](C(C)C)O[C@@H]2C1CC1	·	·	1	·	·	1	·
Cc1ccc(-c2cc(C(=O)Nc3nccs3)c3ccccc3n2)o1	1	2	36*	-6	-8	3	12
C(=Cc1c[nH]c2ccccc12)c1nccc2ccccc12	·	·	52*	1	·	1	10
Clc1cccc(Cc2c(-c3ccco3)nc3ccc(Br)cn23)c1	·	·	34*	-5	·	-7	13
Cc1ccc2[nH]c3c(NCc4ccco4)ncnc3c2c1	9	12	1	0	3	-5	·
C=CCSc1nnc(N2C(=O)C(O)=C(C(=O)c3ccco3)C2c2ccccc2F)s1 (centres undefined)	-8	-2	27*	-7	-10	-2	10
COc1ccc(NC(=O)CN(C)C(=O)c2cc(-c3ccco3)nc3ccccc23)cc1	3	-6	17	13	-7	6	·
CN1CCc2nc(SCC(=O)Nc3cccc(F)c3)c(C#N)c(-c3cccs3)c2C1	7	-1	65*	6	5	-8	23*
CCCCC(=O)OCC(=O)C1(O)Cc2c(O)c3c(c(O)c2C(OC2CC(NC(=O)C(F)(F)F)C(O)C(C)O2)C1)C(=O)c1c(OC)cccc1C3=O (centres undefined)	·	·	25*	-7	·	12	15
CCCOC(=O)c1ccc(NC(=O)CSC2=Nc3ccccc3C3CC=NN23)cc1 (centres undefined)	-8	-5	35*	-1	7	-7	14
O=C(COC(=O)c1cnccn1)c1ccc([N+](=O)[O-])cc1	4	-5	47*	9	-2	4	60*
Cc1cc(C)cc(-n2nnn(C3C/C(=N/NC(N)=S)C4OCC3O4)c2=S)c1 (centres undefined)	3	5	26*	-6	2	1	5
O=C(/C=C/c1ccc(Br)cc1)NC(=O)c1ccccc1O	4	10	2	-2	-1	-6	·
CCCC(=O)NC1=C(Cl)C(=O)c2ccccc2C1=O	·	·	95*	-4	·	-1	94*
O=C(Cc1ccccc1)Nc1cccc(N2C(=O)C=CC2=O)c1	-5	-3	96*	4	-1	-7	95*
CC(=O)Nc1ccc(N/C=C/C(=O)c2ccco2)cc1	0	5	-1	-4	-4	8	·
Nc1ccccc1N=c1ssnc1Cl	·	·	69*	-2	·	4	58*
CCc1ccccc1NC(=O)c1cccc(NC(=O)/C=C/c2ccco2)c1	-8	-13	18	-6	0	-15	·
Fc1ccc(-c2cc(-c3nnc4sc(Cc5cccs5)nn34)[nH]n2)cc1	·	·	0	·	·	-13	·
O=C(C1=C(O)C(=O)N(c2nc3ccc(Cl)cc3s2)C1c1ccco1)c1ccco1 (centres undefined)	·	-2	36*	18	-5	5	7
C[C@H]1COc2cc(Br)ccc2S(=O)(=O)N1Cc1cn(Cc2ccc(Cl)cc2)nn1	·	·	-5	·	·	-3	·
C=CCn1c(=O)[nH]c2nc3cc(N=CN(C)C)c(C)cc3nc2c1=O	3	-6	31*	9	3	-2	75*
Cc1ccccc1NS(=O)(=O)c1ccc(F)cc1	-2	2	4	-2	0	-8	·
SMILES	Fam108B counter	PME-1 primary	PRMT1 inh	TCR-CD3 inh	PAD4 FP inh	SIAE inh	PRMT1 inh conf
O=C(O)c1ccc(-c2ccco2)n1Cc1ccccc1	-6	8	29*	-4	-1	-4	6
O=C(OC12CCCN(C1)/C(=C/c1ccccc1)C2)C1CCCCC1 (centres undefined)	·	·	2	·	·	-1	·
O=C(CSc1nnc(-c2ccc(Cl)cc2)n1-c1ccccc1)Nc1ccc(Oc2ccccc2)cc1	·	·	4	·	·	-1	·
Cc1ccccc1C1C2=C(Nc3[nH]n(-c4ccccc4)c(=O)c31)c1ccccc1C2=O (centres undefined)	12	24	·	·	0	·	·
O=C(c1ccc2ncsc2c1)N1CCCCC1	1	-3	8	7	3	4	·
O=[N+]([O-])c1ccc(N2CCN(Cc3ccccc3)CC2)c2c1no[n+]2[O-]	·	·	54*	3	·	-7	19
CCOC(=O)CC[C@@]1(C(=O)OCC)C[C@@H](CC(=O)NCCCOC)C(=O)N2CCCC=C21	·	·	2	·	·	-6	·
O=C(Nc1cccc([N+](=O)[O-])c1)Nc1cccc([N+](=O)[O-])c1	-5	-7	1	-7	0	-25	·
O=C(CSc1cc(Cl)ccc1Cl)N/N=C/c1ccc[nH]1	·	·	-8	·	·	9	·
